Measured values taken from PubChem BioAssay (NCI).
The panel holds about 83,000 compounds, 20% with a hit somewhere; the sample as a whole holds those more often.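 How to read the values: 0–100, growth inhibition (40 = 60% inhibited); 0, no net growth; -100 to 0, cell death (-40 = 40% of starting cells died; -100 = all dead).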 Activity calls are given as the source filed them. How the source made its calls: active means growth percent below 10; inactive means the rest.

Key:
Assay in all cases: NCI-60 one-dose screen, 48 h (100 = growth as untreated, 0 = no growth, -100 = all killed)
Conditions in all cases: 10 µM unless noted
[1] = test system: HCT-15 colon
[2] = test system: HT29 colon
[3] = test system: SNB-75 CNS
[4] = test system: SNB-19 CNS
[5] = test system: U251 CNS
[6] = test system: PC-3 prostate
[7] = test system: SK-MEL-5 melanoma
[8] = test system: UACC-62 melanoma
[9] = test system: LOX IMVI melanoma
[10] = test system: SK-MEL-28 melanoma

Measured: growth

CS(=O)(=O)Nc1cc(-c2ccc3ncnc(Nc4ccc5c(cnn5Cc5ccccn5)c4)c3c2)cnc1Cl
inactive: [1] 99.2% | [2] 80.7% | [3] 16.2% | [4] 80.6% | [5] 81.5% | [6] 72.8% | [7] 77.7% | [8] 61.8% | [9] 71% | [10] 56.1%

Oc1c(Cl)cc(Cl)c2ccc(Cn3cc(-c4cc(F)cc(F)c4)nn3)nc12
inactive: [1] 41.9% | [2] 68.5% | [3] 58.6% | [4] 94.1% | [5] 96.2% | [6] 84.8% | [7] 98.5% | [8] 74.1% | [9] 20.8% | [10] 61.4%

COc1cc(-c2csc(NC(=O)c3cc(-n4cnc(C)c4)cc(C(F)(F)F)c3)n2)cc(OC)c1OC
inactive: [1] 39.5% | [2] 52.6% | [3] 78.6% | [4] 62.2% | [5] 56.9% | [6] 37.3% | [7] 51% | [8] 44.1% | [9] 53.9% | [10] 78.9%

C=C1C(=O)O[C@H]2[C@H]1CC/C(COC(=O)N[C@H]1C[C@H](O[C@H]3C[C@](O)(C(=O)CO)Cc4c(O)c5c(c(O)c43)C(=O)c3c(OC)cccc3C5=O)O[C@@H](C)[C@H]1O)=C\CC[C@@]1(C)O[C@@H]21
active: [9] 0.614% | [10] 9.44%
inactive: [1] 99.2% | [2] 25.2% | [3] 56.4% | [4] 68.4% | [5] 45.3% | [6] 78% | [7] 68.3% | [8] 34.6%

COC(=O)/C(CCC=C(C)C)=C1\[C@@H](OC(C)=O)C[C@@]2(C)[C@H]1C[C@@H](O)[C@H]1[C@@]3(C)CC[C@H](NCCN)[C@@H](C)[C@@H]3CC[C@@]12C
inactive: [1] 55% | [2] 33.5% | [3] 73% | [4] 95.1% | [5] 69.1% | [6] 59.6% | [7] 88.3% | [8] 89.5% | [9] 84.5% | [10] 89.2%

O=S(=O)(Nc1cc(Br)c(O)c2ccccc12)c1ccc(F)cc1
active: [9] 0.868%
inactive: [1] 86.8% | [2] 113% | [3] 100% | [4] 108% | [5] 35.4% | [6] 32% | [7] 48.9% | [8] 54.2% | [10] 81.1%

Cc1ccc(C(C(N)=O)C(C(N)=O)c2ccccc2)cc1 (stereo not given)
inactive: [1] 110% | [2] 109% | [3] 114% | [4] 109% | [5] 104% | [6] 105% | [7] 117% | [8] 119% | [9] 108% | [10] 123%

CCC(=C(c1ccc(OCCN2CCCC2)cc1)c1ccc(OCCN2CCCC2)cc1)c1ccc(Cl)cc1
active: [1] -70.5% | [2] -49.9% | [3] -58.2% | [4] -19% | [5] -77.4% | [6] -7.15% | [7] -83.4% | [8] -46.9% | [9] -90.3% | [10] -81.7%

Cc1c(-n2nnc(-c3nc4ccccc4s3)c2N)c(=O)n(-c2ccccc2)n1C
inactive: [1] 98.3% | [2] 100% | [3] 83.1% | [4] 99.9% | [5] 101% | [6] 98.2% | [7] 99.6% | [8] 93.3% | [9] 93.1% | [10] 111%

O=C(Cn1c(=O)sc2nc3ccccc3nc21)Nc1ncc(Cc2cccc(Cl)c2Cl)s1
inactive: [1] 98.7% | [2] 107% | [3] 74.6% | [4] 93.4% | [5] 94.9% | [6] 87.9% | [7] 99.9% | [8] 79.1% | [9] 94.6% | [10] 120%

CCCCCCCCCCCCCCCC(N)c1ccccc1 (stereo not given)
active: [1] -73.9% | [2] -65.3% | [5] -93.2% | [6] 5.14% | [9] -100%
inactive: [3] 66.2% | [4] 23.9% | [7] 87.8% | [8] 79.2% | [10] 85.3%

CC1(C)CC[C@]2(c3nnc(-c4ccncc4)o3)CC[C@H]3C(=CC[C@H]4[C@@]3(C)CC[C@H]3C(C)(C)C(=O)CC[C@]43C)[C@@H]2C1
inactive: [1] 61.1% | [2] 50.9% | [3] 68.3% | [4] 74% | [5] 62.4% | [6] 25.1% | [7] 62.4% | [8] 54.7% | [9] 57.4% | [10] 87.5%

COc1ccc(C(=O)Nc2ncc(Cc3cccc(Cl)c3)s2)cc1OC
inactive: [1] 23.4% | [3] 19.8% | [4] 34.2% | [5] 28.4% | [6] 27.4% | [8] 10.6% | [10] 10.9%
active: [2] 9.89% | [7] -25.9% | [9] 7.25%
